PRC2 inh = blocks human EZH2/PRC2 H3K27 methylation; Q15910; DELFIA TRF, 1 h; inhibition, % at 12.5 µM; 57,000 compounds, 0.35% hits; AID 651548;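 active means mean inhibition of replicates at least 50% and every single replicate also reaching 50%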;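 further: dimethyl H3K27 on biotinylated H3 21-44 peptide detected by antibody; plate controls were median neutral control wells for no effect and median positive control wells for full effect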
Target sequence (Q15910 whole entry, looked up): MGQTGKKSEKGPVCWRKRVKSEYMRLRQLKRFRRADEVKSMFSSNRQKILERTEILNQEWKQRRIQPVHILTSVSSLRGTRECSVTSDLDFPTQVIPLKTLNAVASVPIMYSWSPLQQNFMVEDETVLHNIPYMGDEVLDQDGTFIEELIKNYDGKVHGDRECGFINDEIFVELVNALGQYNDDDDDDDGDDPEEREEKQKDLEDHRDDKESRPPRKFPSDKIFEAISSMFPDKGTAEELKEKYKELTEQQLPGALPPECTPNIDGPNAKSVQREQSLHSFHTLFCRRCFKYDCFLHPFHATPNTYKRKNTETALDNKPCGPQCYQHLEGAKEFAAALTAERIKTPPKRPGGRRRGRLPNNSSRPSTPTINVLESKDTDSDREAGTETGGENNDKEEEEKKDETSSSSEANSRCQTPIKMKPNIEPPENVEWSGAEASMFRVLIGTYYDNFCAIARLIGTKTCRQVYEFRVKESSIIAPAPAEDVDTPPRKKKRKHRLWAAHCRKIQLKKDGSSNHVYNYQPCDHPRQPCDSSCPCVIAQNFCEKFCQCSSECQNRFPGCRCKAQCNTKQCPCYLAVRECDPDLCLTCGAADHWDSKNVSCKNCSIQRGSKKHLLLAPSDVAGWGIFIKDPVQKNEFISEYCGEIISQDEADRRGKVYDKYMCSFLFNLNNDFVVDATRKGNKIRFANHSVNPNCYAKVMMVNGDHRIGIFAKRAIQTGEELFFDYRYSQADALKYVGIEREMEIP
* = called active by the depositor. This excerpt belongs to a sample that is enriched for hits.

SMILES	PRC2 inh
CC(CC[C@]1(C)C2CCC=C(CO)[C@]2(C)CC[C@H]1C)CC(=O)O (some centres undefined)	15
COC(=O)c1ccccc1NC(=O)c1cccc(NC(=O)COc2ccccc2)c1C	17
COc1cc(/C=C/C=N/NC(=O)c2cccc(C(=O)NO)c2)ccc1O	-4
CC(C)Oc1cccc(-c2cc(C(=O)NCc3ccco3)c3ccccc3n2)c1	23
NCCCCCCNS(=O)(=O)c1cccc2c(Cl)cccc12	-11
CS(=O)(=O)N(CC(=O)Nc1ccccc1C(=O)O)c1cccc(Cl)c1	-9
COc1ccc(-c2nc(SCC(=O)Nc3ccc(Cl)cc3)[nH]c(=O)c2C#N)cc1	29
COc1ccc2c(c1)c(CC(=O)O)c(C)n2C(=O)c1ccc(Cl)cc1	7
O=C(CCCCCC(=O)N/N=C/c1nccs1)NO	0
COc1ccc(-c2coc3cc(O[C@@H]4O[C@H](CO)[C@@H](O)[C@H](O)[C@H]4O)cc(O)c3c2=O)cc1	-18
COc1cc(C2c3c(cc(OC)c(O)c3OC)CC(CO)C2COC2OC(CO)C(O)C(O)C2O)cc(OC)c1O (centres undefined)	101*
NC(=O)[C@@H]1[C@H]2C(=O)O[C@H](c3ccccc3)[C@H](c3ccccc3)N2[C@H](c2ccccc2OCCO)[C@@]12C(=O)Nc1ccc(C#CCCO)cc12	-38
O=C(c1ccc2nsnc2c1)N(Cc1ccccn1)Cc1ccccn1	-2
COc1ccc(-c2cc3ccccc3oc2=O)cc1NC(=O)COc1ccc(Cl)cc1C	-23
O=C(CCCCC(=O)N/N=C/c1cccc(O)c1O)NO	4
O=C(NO)c1ccc(C(=O)N/N=C/c2ccc(O)cc2)cc1	4
O=c1[nH]cnc2c1cnn2Cc1ccc(Cl)cc1	-18
COC(=O)C1=CO[C@@H](O[C@@H]2O[C@H](CO)[C@@H](O)[C@H](O)[C@H]2O)[C@@H]2[C@@H](C)[C@@H](O)[C@@H](OC(=O)/C=C/c3ccc(O)c(O)c3)[C@H]12	11
COc1ccc(S(=O)(=O)N(CC(N)=O)c2ccc(F)cc2)cc1	-13
Nc1c(S(=O)(=O)O)cc(Nc2ccc(Cl)cc2)c2c1C(=O)c1ccccc1C2=O	68*
CCOC(=O)c1c(NC(=O)C2CC(Cl)=CCC2C(=O)O)sc2c1CC(C)CC2 (centres undefined)	25
Cc1ccc2c(CC(=O)NCc3ccco3)coc2c1C	-10
O=c1c(O)c(-c2ccccc2)oc2cc(O)cc(O)c12	-1
Cc1nn(C(C)(C)C)c(OC(=O)c2ccc(Cl)cc2)c1S(=O)(=O)c1ccccc1	4
O=S(=O)(c1ccc(Br)cc1)c1nc(-c2ccc(F)cc2)oc1NCc1cccnc1	7
SMILES	PRC2 inh
CO[C@@H]1CN(C)C(=O)c2ccc(NS(=O)(=O)c3cccc(F)c3)cc2OC[C@@H](C)N(Cc2cc(F)ccc2F)C[C@@H]1C	48
COc1cc(O)c2c(c1)OC(c1ccc(O)cc1)CC2=O (centres undefined)	-4
CC(C)(C)c1ccc(OCC(=O)Nc2ccc(C(=O)Nc3ccccc3C(=O)O)cc2)cc1	64*
CN(CC(=O)Nc1cccc(I)c1)S(=O)(=O)c1ccc(Cl)cc1	53*
C[C@@H]1O[C@@H](O[C@H]2[C@H](Oc3cc(O)c4c(c3)O[C@H](c3ccc(O)c(O)c3)CC4=O)O[C@H](CO)[C@@H](O)[C@@H]2O)[C@H](O)[C@H](O)[C@H]1O	4
O=C1O[C@@H](c2ccccc2)[C@@H](c2ccccc2)N2[C@@H](c3ccccc3OCCO)[C@]3(C(=O)Nc4ccc(C#CC5(O)CCCCCC5)cc43)[C@@H](C(=O)O)[C@H]12	73*
Cc1cc(C)c(S(=O)(=O)N(C)CC(=O)Nc2cccc([N+](=O)[O-])c2)c(C)c1	-6
C[C@@H]1CN([C@@H](C)CO)C(=O)c2cc(C#Cc3ccncc3)cnc2O[C@@H]1CN(C)CC1CCOCC1	14
CCOc1cc(/C=N/NC(=O)c2ccc(C(=O)NO)cc2)ccc1O	7
C[C@H]1CN([C@@H](C)CO)S(=O)(=O)c2ccc(Br)cc2O[C@H]1CN(C)Cc1ccc(F)cc1	24
CC(=O)Nc1ccc(NC(=O)CN(C)S(=O)(=O)c2ccc(Cl)cc2)cc1	-4
COc1ccc(OC)c(NC(=O)C(=O)NCc2ccco2)c1	-1
O=c1c(O[C@@H]2O[C@H](CO)[C@@H](O)[C@H](O)[C@H]2O)c(-c2ccc(O)c(O)c2)oc2cc(O)cc(O)c12	58*
COc1ccc(NC(=O)CN(c2cc(C)ccc2OC)S(C)(=O)=O)cc1Cl	5
C/C=C1\C(O[C@@H]2O[C@H](CO)[C@@H](O)[C@H](O)[C@H]2O)OC=C(C(=O)OC)C1CC(=O)OC[C@H]1O[C@@H](OCCc2ccc(O)cc2)[C@H](OC(=O)CC2C(C(=O)OC)=COC(O[C@@H]3O[C@H](CO)[C@@H](O)[C@H](O)[C@H]3O)/C2=C\C)[C@@H](O)[C@@H]1O (some centres undefined)	2
O=C(CCCCCC(=O)Nc1ccccc1O)N/N=C/c1cc(O)ccc1[N+](=O)[O-]	-12
O=C(CSc1nc(-c2ccccc2)cc(=O)[nH]1)Nc1cccc(Cl)c1Cl	47
O=c1c(O[C@@H]2OC[C@H](O)[C@H](O)[C@H]2O)c(-c2ccc(O)c(O)c2)oc2cc(O)cc(O)c12	69*
Cc1cc(C)c(NC(=O)CN(c2cccc3ccccc23)S(C)(=O)=O)c(C)c1	-11
Cc1ccccc1-c1nc(SCC(=O)Nc2sc3c(c2C#N)CCCC3)n[nH]1	55*
CCCc1cc(=O)oc2cc(OCc3cc(C(=O)O)oc3C)ccc12	-8
COC(=O)c1ccccc1NC(=O)COc1cc(C)ccc1C(C)C	1
COc1cc(OC)c(NC(=O)CCN2C(=O)c3ccccc3C2=O)cc1Cl	7
O=C(OCc1ccccc1O[C@@H]1O[C@H](CO)[C@@H](O)[C@H](O)[C@H]1O)c1c(O)cccc1O[C@@H]1O[C@H](CO)[C@@H](O)[C@H](O)[C@H]1O	2
COc1ccc(C2CC(=O)c3c(O)cc(O[C@@H]4O[C@H](CO[C@@H]5O[C@@H](C)[C@H](O)[C@@H](O)[C@H]5O)[C@@H](O)[C@H](O)[C@H]4O)cc3O2)cc1 (some centres undefined)	21
SMILES	PRC2 inh
C=C1CCC2C(C)(CO)CCCC2(C)C1CC/C(C)=C/C(=O)O (centres undefined)	14
CC1(C)CC[C@]2(C(=O)O)CC[C@]3(C)C(=CCC4[C@@]5(C)CC[C@H](O[C@@H]6OC[C@H](O)[C@H](O)[C@H]6O)[C@@](C)(CO)C5CC[C@]43C)C2C1 (some centres undefined)	-12
N#Cc1ccccc1OCCCCSc1ncccn1	12
O=C(CSc1nc2ccccc2[nH]1)Nc1ccc(I)cc1	18
COc1ccccc1CN=c1c([N+](=O)[O-])nn(-c2ccccc2)n1O	-3
O=c1c(O[C@@H]2O[C@H](CO)[C@@H](O)[C@H](O)[C@H]2O)c(-c2ccc(O)cc2)oc2cc(O)cc(O)c12	-5
Cc1ccc2c(CC(=O)Nc3cccc([N+](=O)[O-])c3)coc2c1C	51*
C#CCOc1ccc(C(Nc2ccccn2)c2ccc3cccnc3c2O)cc1 (centres undefined)	-33
COc1cccc(NC(=O)CSc2nnc(-c3ccccc3)n2-c2ccc(Cl)cc2)c1	5
NC(=O)[C@@H]1[C@H]2C(=O)O[C@H](c3ccccc3)[C@H](c3ccccc3)N2[C@H](c2ccccc2OCCO)[C@@]12C(=O)Nc1ccc(C#CC3=CCCCC3)cc12	-58
C=CCNC(=O)[C@@H]1[C@H]2C(=O)O[C@H](c3ccccc3)[C@H](c3ccccc3)N2[C@H](c2ccccc2OCCO)[C@@]12C(=O)Nc1ccc(C#Cc3ccc(OC)cc3)cc12	-11
O=C(O)CCCCCCC(=O)Nc1ccc(C2CC(CSc3nc(-c4ccccc4)c(-c4ccccc4)o3)OC(c3ccccc3)O2)cc1 (centres undefined)	92*
C=Cc1ccc(O[C@@H]2O[C@H](CO[C@@H]3O[C@@H](C)[C@H](O)[C@@H](O)[C@H]3O)[C@@H](O)[C@H](O)[C@H]2O)cc1	87*
O=C(CCNc1ccc(Cl)c(C(F)(F)F)c1)c1ccccc1	56*
O=S(=O)(NCc1nc2ccccc2[nH]1)c1ccc(Cl)c(Cl)c1	2

Source: PubChem BioAssay
